This note sets out measurements from ChEMBL document CHEMBL1961873, “Compounds: GSK PKIS; Assays: Nanosyn kinase panel” (2012).

Assay [1] addresses Serine/threonine-protein kinase MRCK alpha (Homo sapiens) (UniProt Q5VT25). The following applies: at 0.1 µM.
Assay [2] shares this target. The conditions noted are these: at 1 µM.
Assay [3] deals with Serine/threonine-protein kinase MRCK beta (Homo sapiens) (UniProt Q9Y5S2). The conditions noted are these: at 0.1 µM.
For assay [4] the target is unchanged. The conditions noted are these: at 1 µM.
In assay [5] the target is Ribosomal protein S6 kinase alpha-5 (Homo sapiens) (UniProt O75582). The conditions noted are these: at 0.1 µM.
Assay [6] shares this target. The conditions noted are these: at 1 µM.
In assay [7] the target is Ribosomal protein S6 kinase alpha-4 (Homo sapiens) (UniProt O75676). The following applies: at 0.1 µM.
Sequence of Ribosomal protein S6 kinase alpha-4 (Homo sapiens) (O75676 whole entry, looked up): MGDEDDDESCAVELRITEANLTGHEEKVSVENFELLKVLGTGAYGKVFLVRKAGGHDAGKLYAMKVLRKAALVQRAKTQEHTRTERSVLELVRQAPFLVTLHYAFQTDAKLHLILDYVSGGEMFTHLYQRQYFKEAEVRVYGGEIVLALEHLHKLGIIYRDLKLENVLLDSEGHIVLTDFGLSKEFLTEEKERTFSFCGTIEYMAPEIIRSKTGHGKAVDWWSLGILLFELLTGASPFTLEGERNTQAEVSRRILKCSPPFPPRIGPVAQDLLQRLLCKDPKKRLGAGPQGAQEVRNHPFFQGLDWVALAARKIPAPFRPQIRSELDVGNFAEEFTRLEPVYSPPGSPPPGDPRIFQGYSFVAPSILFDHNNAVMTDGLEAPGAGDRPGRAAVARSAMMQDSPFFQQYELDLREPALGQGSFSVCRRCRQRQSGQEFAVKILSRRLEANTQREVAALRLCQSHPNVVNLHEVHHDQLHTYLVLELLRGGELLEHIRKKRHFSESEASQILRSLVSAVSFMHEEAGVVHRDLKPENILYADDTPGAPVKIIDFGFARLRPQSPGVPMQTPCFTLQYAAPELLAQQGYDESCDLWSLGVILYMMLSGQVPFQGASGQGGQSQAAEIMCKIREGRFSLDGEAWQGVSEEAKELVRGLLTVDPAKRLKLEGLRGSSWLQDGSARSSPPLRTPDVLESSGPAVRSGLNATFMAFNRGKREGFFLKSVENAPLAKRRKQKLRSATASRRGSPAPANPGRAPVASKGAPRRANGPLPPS
For assay [8] the target is unchanged. The conditions noted are these: at 1 µM.
Assay [9] addresses Ribosomal protein S6 kinase beta-1 (Homo sapiens) (UniProt P23443). The conditions noted are these: at 0.1 µM.
Assay [10] has the same target. The conditions noted are these: at 1 µM.
In assay [11] the target is T1, 3-phosphoinositide-dependent protein kinase 1 (Homo sapiens) (UniProt O15530).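 Note: values are mean inhibition of PDK1.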
T1 sequence (whole entry): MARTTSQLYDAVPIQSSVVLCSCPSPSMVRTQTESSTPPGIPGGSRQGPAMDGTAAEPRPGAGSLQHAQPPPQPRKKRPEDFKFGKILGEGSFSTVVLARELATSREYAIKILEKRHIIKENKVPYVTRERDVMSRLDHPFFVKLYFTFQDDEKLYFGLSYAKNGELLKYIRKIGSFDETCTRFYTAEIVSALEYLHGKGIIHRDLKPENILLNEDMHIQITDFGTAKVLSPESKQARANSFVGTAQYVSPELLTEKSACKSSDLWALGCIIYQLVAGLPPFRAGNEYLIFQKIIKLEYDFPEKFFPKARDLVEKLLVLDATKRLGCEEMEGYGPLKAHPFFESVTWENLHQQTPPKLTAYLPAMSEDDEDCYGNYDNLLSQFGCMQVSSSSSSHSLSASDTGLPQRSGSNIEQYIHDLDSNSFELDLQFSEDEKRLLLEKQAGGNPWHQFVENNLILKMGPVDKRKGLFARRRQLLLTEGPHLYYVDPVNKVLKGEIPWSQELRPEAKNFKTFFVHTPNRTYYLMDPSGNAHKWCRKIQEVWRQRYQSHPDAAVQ
The conditions noted are these: at 0.1 µM.

The target of assay [12] is cAMP-dependent protein kinase catalytic subunit alpha (Homo sapiens) (UniProt P17612). The following applies: at 0.1 µM.
Assay [13] has the same target. The following applies: at 1 µM.
Assay [14] has as its target Protein kinase C alpha type (Homo sapiens) (UniProt P17252). The following applies: at 0.1 µM.
Assay [15] shares this target. The conditions noted are these: at 1 µM.
In assay [16] the target is Protein kinase C beta type (Homo sapiens) (UniProt P05771). The conditions noted are these: at 0.1 µM.
The target is the same in assay [17]. The following applies: at 1 µM.
Assay [18] concerns the target Protein kinase C eta type (Homo sapiens) (UniProt P24723). The following applies: at 0.1 µM.
For assay [19] the target is unchanged. The following applies: at 1 µM.
For assay [20], the target named is Protein kinase C gamma type (Homo sapiens) (UniProt P05129). The conditions noted are these: at 0.1 µM.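 Note: values are mean percent inhibition of PKC gamma.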

As usually defined, the inhibition is the drop in the measured response relative to a control, in per cent.

Sequence of Serine/threonine-protein kinase MRCK alpha (Homo sapiens) (Q5VT25 whole entry): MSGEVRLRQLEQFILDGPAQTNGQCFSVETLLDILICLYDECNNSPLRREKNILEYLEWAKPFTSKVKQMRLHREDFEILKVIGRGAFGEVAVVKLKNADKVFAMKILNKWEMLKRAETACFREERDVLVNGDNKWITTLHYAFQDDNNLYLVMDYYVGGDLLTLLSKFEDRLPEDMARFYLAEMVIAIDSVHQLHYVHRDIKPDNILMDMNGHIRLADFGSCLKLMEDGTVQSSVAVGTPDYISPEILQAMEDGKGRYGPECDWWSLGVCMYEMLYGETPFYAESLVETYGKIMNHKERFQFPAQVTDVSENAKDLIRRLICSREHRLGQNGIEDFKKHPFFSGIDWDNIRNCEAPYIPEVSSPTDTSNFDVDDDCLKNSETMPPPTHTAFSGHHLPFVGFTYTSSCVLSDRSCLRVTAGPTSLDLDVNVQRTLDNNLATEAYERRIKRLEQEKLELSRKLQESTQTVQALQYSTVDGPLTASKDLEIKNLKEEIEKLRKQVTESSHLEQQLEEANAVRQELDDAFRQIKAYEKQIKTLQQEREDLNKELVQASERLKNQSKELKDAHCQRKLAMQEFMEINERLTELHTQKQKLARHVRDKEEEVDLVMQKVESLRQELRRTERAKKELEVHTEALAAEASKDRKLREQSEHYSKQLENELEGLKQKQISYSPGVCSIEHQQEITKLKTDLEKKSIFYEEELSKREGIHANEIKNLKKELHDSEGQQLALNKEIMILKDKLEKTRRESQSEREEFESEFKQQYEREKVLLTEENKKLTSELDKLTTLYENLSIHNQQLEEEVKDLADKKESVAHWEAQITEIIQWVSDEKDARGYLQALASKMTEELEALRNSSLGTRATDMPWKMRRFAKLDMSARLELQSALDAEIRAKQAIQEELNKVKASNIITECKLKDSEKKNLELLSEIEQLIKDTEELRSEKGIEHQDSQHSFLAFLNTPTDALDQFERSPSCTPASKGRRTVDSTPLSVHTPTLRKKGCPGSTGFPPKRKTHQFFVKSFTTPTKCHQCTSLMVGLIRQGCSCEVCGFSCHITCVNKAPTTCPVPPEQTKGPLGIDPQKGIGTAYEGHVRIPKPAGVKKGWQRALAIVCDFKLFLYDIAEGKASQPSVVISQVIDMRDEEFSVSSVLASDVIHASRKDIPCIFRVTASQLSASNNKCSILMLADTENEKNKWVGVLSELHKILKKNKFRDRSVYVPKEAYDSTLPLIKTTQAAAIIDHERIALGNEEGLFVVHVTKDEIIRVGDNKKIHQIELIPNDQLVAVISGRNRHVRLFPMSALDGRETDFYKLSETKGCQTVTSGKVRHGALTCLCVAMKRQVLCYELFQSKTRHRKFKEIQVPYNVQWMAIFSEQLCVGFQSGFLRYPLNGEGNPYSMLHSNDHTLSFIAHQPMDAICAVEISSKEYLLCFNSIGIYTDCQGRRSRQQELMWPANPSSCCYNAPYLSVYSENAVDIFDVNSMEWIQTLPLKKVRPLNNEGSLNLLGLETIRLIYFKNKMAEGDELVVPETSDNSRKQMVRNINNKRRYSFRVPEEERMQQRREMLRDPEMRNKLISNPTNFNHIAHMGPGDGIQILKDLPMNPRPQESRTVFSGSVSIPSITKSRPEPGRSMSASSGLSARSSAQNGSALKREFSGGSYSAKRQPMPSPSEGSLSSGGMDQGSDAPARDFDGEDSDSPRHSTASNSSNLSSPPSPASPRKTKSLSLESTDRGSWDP
Sequence of Protein kinase C eta type (Homo sapiens) (P24723 whole entry): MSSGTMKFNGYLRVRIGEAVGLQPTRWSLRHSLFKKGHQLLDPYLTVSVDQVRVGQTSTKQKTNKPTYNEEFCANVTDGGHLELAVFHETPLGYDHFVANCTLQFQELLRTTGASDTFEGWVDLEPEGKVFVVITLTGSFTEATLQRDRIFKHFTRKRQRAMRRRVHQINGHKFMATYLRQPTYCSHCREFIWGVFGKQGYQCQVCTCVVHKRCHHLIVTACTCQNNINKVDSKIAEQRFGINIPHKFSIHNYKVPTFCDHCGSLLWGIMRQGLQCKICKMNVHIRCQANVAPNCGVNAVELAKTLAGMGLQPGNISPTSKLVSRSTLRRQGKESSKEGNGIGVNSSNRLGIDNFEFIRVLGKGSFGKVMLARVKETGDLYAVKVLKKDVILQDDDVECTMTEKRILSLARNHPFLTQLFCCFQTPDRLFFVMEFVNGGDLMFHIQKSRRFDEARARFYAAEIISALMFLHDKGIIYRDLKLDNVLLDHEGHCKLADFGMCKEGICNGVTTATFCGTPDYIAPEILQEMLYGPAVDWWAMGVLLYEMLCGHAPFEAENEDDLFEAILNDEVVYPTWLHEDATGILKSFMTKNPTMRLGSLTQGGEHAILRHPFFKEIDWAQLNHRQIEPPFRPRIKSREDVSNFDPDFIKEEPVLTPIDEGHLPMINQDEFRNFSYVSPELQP
Sequence of Ribosomal protein S6 kinase beta-1 (Homo sapiens) (P23443 whole entry, looked up): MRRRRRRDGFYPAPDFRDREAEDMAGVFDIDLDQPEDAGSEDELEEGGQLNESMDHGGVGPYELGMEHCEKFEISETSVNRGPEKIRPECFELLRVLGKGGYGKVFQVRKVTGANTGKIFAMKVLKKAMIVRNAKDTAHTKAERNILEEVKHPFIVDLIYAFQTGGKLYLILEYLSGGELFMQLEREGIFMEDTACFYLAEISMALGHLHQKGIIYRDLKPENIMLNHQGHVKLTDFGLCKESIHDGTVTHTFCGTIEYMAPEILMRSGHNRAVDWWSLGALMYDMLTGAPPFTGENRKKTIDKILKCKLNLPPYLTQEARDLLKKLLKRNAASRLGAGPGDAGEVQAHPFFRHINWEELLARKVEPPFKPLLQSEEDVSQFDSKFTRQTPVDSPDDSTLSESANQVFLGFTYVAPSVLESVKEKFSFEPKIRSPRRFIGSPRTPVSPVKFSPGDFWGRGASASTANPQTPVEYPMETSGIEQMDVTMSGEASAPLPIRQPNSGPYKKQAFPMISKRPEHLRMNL

Turning to `CC(=O)Nc1cccc(C#Cc2cncnc2Nc2ccc(OCc3cccc(F)c3)c(Cl)c2)c1`, the inhibition is 1.39% in assay [1]; 0.82% in assay [2]; 1.53% in assay [3]; 1.93% in assay [4]; -3.6% in assay [5]; -3.85% in [6]. In addition, the inhibition in [7] was found to be 1.16%; in [8], 2.5%; in assay [9], 2.04%; in assay [10] it was 2.07%; in [11], 2.17%; in [12], 2.17%. Also, the inhibition in assay [13] was 4.12%; in assay [14], 0.9%; in assay [15], 2.2%; in [16], 0.65%; in assay [17], 0.21%; in assay [18] it was 0.22%. For the same compound, the inhibition in [19] was -0.44%; in assay [20], 3.94%.

For the compound `Cc1ccc2c(-c3ccnc(Nc4ccccc4)n3)c(-c3ccc(F)cc3)nn2n1`, the inhibition in assay [1] was determined as 1.01%; in assay [2] it was 7.71%; in [3], 1.04%; in assay [4], 1.94%; in assay [5], 3.46%; in assay [6], 3.65%. Moreover, the inhibition in assay [7] came out at 0.97%; in assay [8] it was 3.78%; in assay [9], 1.87%; in assay [10], 3.16%; in assay [11], 2.18%; in assay [12] it was 1.83%. Moreover, the inhibition in [13] stood at 4.25%; in assay [14] it was 1.15%; in assay [15], 11.3%; in assay [16], 1.13%; in assay [17], 6.49%; in assay [18], 0.7%. Moreover, the figures for the inhibition in assay [19] and in assay [20] were 1.97% and 2.27%, respectively.

`CCn1c(-c2nonc2N)nc2c(C#CC(C)(C)O)ncc(OC3CCNCC3)c21`: the inhibition is 8.47% in [1]; 33.8% in assay [2]; 2.8% in assay [3]; 22.5% in [4]; 2.46% in [5]; 11.8% in assay [6]. The inhibition in [7] is 3.66%; in assay [8] it was 14.9%; in assay [9] it was 4.92%; in assay [10], 26.5%; in [11], 2.52%; in [12], 62.4%. Further, the inhibition came to 89.9% in [13]; 3.68% in [14]; 30.4% in assay [15]; 41.8% in assay [16]; 73.2% in [17]; 89.7% in assay [18]. Also, the inhibition in [19] stood at 99.9%; in assay [20], 35.1%.

In the case of `COc1cc(/C=N/Nc2ncnc3[nH]ncc23)ccc1O`, the inhibition turned out to be 0.11% in [1]; 2.49% in assay [2]; 0.6% in assay [3]; 1.83% in assay [4]; 4.13% in assay [5]; 13.9% in assay [6]. In addition, the inhibition came out at 2.93% in [7]; 8.42% in assay [8]; 3.45% in assay [9]; 21.4% in [10]; 2.95% in assay [11]; 1.43% in assay [12]. Also, the inhibition in [13] was 5.96%; in assay [14] it was 0.03%; in [15] it was 3.59%; in assay [16] it was -0.06%; in [17], 4.56%; in assay [18] it was 0.97%. The inhibition in assay [19] worked out at 7.35%; in assay [20], 2.16%.

In the case of `COc1ccc(CNC(=O)c2ccc(-c3cc(-c4nnc(C)o4)ccc3C)cc2)cc1`, the inhibition in assay [1] is 2.98%; in [2], 6.58%; in [3], 2.16%; in assay [4], 2.99%; in assay [5], 9.25%; in [6] it was 9.58%. Also, the inhibition is 3.89% in assay [7]; 4.66% in [8]; 1.64% in assay [9]; 2.15% in assay [10]; 1.94% in assay [11]; 3.14% in assay [12]. Besides, the inhibition in assay [13] is 3.15%; in [14], 0.19%; in assay [15], 0.76%; in assay [16] it was 6.66%; in assay [17], 9.43%; in assay [18], -0.12%. The inhibition in [19] came out at 4.73%; in assay [20], 3.1%.

As to `NS(=O)(=O)c1ccc(N/N=C2\C(=O)Nc3ccc4ncccc4c32)cc1`, the inhibition is 1.68% in assay [1]; 13.5% in assay [2]; 0.55% in assay [3]; 7.07% in [4]; 5.1% in [5]; 14.5% in assay [6]. The inhibition in assay [7] worked out at 20.4%; in assay [8] it was 61.2%; in assay [9], 2.37%; in [10], 12.1%; in [11], 20.8%; in [12], 1.4%. Further, the inhibition in [13] is 3.13%; in assay [14] it was 0.41%; in assay [15], 3.78%; in assay [16], -0.44%; in assay [17], -0.03%; in assay [18], 2.36%. For the same compound, the inhibition in [19] stood at 3.07%; in [20] it was 0.51%.
